Bioassay records deposited in PubChem BioAssay by National Center for Advancing Translational Sciences (NCATS).
AMA1-RON2 inh = inhibitors of Plasmodium falciparum AMA1-RON2 interaction. AlphaScreen AMA1-biotinylated RON2 peptide binding. Potency, µM (series often up to 58.2 µM), hits mostly inhibitors. 360,000 tested, 0.2% active. AID 720542; note: nearly all actives have a fitted effect of over 45% in size
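AMA1 (3D7) with his tag at 25 nM final met compounds first, then biotinylated RON2 peptide at 25 nM; detection used donor plus acceptor beads, 10 µg/mL apiece, read by AlphaScreen after 30 min at room temperature.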
Sm TGR inh = inhibitors of Schistosoma mansoni thioredoxin glutathione reductase; purified TGR, DTNB reduction, TNB absorbance 405 nm; Potency, µM (doses to about 114 µM), hits mostly inhibitors; 360,000 tested, 3% active; AID 485364; note: nearly all actives have a fitted effect of over 60% in size
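First, TGR (20 nM dispensed) and NADPH were mixed with compound. Second, a 15 min room-temperature incubation followed. Third, further NADPH and then DTNB were added to start the reaction. Finally, TNB absorbance was monitored kinetically.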
NS1 function inh = blocks influenza NS1 protein function; Potency, µM (titrated, usually from 46.1 µM); 270,000 tested, 0.4% active; calls by dose curve; note: actives are rising curves; nearly all actives have a fitted effect of over 50% in size
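A cell-based growth assay was used: compounds that relieve NS1-induced slow growth of budding yeast raise OD600. Assay medium was yeast nitrogen base with ammonium sulphate and -URA supplement, pH 6.0, with 2% galactose.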
Pf growth 96h = inhibits malaria parasite growth, 96 h. P. falciparum luciferase reporter growth, 96 h. Potency, µM (highest dose often 28.7 µM), most hits filed as inhibitors. 320,000 tested, 6.9% active
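Readout is luminescence from an integrated firefly luciferase in P. falciparum. Red cells, 2% hematocrit and 0.05% parasitemia final, were cultured with compound through two parasite generations (96 hours) at 37 C, 5% CO2.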
Pf growth 48h = P. falciparum growth inhibition at 48 hours (one generation); P. falciparum luciferase growth in erythrocytes, 48 h; Potency, µM (titrated, usually from 28.7 µM), hits mostly inhibitors; 310,000 tested, 5.9% active; AID 504832
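Read-out is firefly luciferase luminescence from an integrated reporter in P. falciparum, so falling signal marks reduced parasite growth. Infected erythrocytes were at 2% hematocrit and 0.1% parasitemia (final) in Albumax-supplemented RPMI 1640.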
Numbers stand for hits; – = inactive; ? = inconclusive; · = not tested or not shown; [ ] = another dose, or the depositor's remark. Most compounds without a hit are left out; they make up all but 11% or so of the library. Unless noted, calls come from the whole dose curve; as a rule, active = well fitted curve in the direction sought with a large enough effect; inconclusive = small, poorly fitted or top-dose-only effect, or another doubt; inactive = no such curve, though single readings can be large; an effect the other way counts as inactive or inconclusive.

SMILES	AMA1-RON2 inh	Sm TGR inh	NS1 function inh	Pf growth 96h	Pf growth 48h
Cn1c(N)c(C(=O)COC(=O)Cc2ccsc2)c(=O)n(C)c1=O	–	–	–	10.4µM	–
Cn1c(=O)cc(OCC(=O)NCCCN2CCN(c3ccccc3F)CC2)c2ccccc21	–	–	–	?	·
CCO[C@@H]1OC(C(=O)N2CCN(Cc3ccccc3)CC2)=C[C@H](c2ccc(Br)cc2)[C@H]1CCCO	–	?	–	13µM	?
CCOC(=O)C1(Cc2cccc(OC)c2)CCCN(C(=O)c2cc(C)on2)C1 (centres undefined)	–	–	–	6.6µM	–
NC1=NC2(CCCCC2)N=C(Nc2ccc(F)cc2F)N1	–	–	?	3.7µM	?
Cc1cccc(NC(=O)Cn2c(C)c(C#N)c3ccccc32)c1C	–	–	–	·	2.08µM
CCCSc1ccccc1C(=O)N1CCN(C(=O)c2ccco2)CC1	–	–	–	–	–
C=CC(=O)N(CCC)C(c1ccccc1)c1ccccc1OC (centres undefined)	–	–	·	?	13.1µM
Oc1ccc(/C=N/N(c2ccccc2)c2ccccc2)c(O)c1O	·	40µM	–	–	?
COCCNc1cc(C)c(C#N)c2nc3ccccc3n12	–	–	–	·	?
CCCS(=O)(=O)NC(=O)C1(C)CCCN(C(=O)/C=C/c2ccccc2)C1 (centres undefined)	–	·	·	·	·
COc1cccc(Nc2nnc(SCC(=O)N(CC(C)C)CC(C)C)s2)c1	–	–	–	1.3µM	?
COc1ccc(N2C(=O)CSC23C(=O)N(Cc2ccc(C)cc2)c2ccccc23)cc1Cl (centres undefined)	·	–	·	·	·
CC(C)Oc1ccc(C2NC(=O)c3ccccc3O2)cc1 (centres undefined)	–	–	–	?	–
CCc1ccccc1NC(=O)Cn1nnc(C(=O)Nc2ccc(C)c(F)c2)c1N	·	–	·	·	·
CCOC(=O)C1CCCN(C(=O)c2cc3cc4ccc(OC)cc4nc3o2)C1 (centres undefined)	–	–	–	–	–
CCOC(=O)Nc1ccc2c(c1)N(C(=O)CN1CCN(CCO)CC1)c1ccccc1CC2	–	–	–	12µM	?
O=C1NC2CCCCC2C(=O)N1OS(=O)(=O)c1ccccc1 (centres undefined)	–	·	·	·	·
CC(C)c1nc(NCC2CCCO2)c(C#N)c2c1COC(C)(C)C2 (centres undefined)	–	–	–	–	13µM
CCn1nc(CC(=O)Nc2nnc(CC(=O)N3CCCC3)s2)c2ccccc2c1=O	–	–	20µM	–	–
CC(Oc1ccccc1)C(=O)N/N=C/c1ccccn1 (centres undefined)	–	–	·	?	–
Cc1ccc(-c2nnc(N3CCN(C(=O)COc4cccc(C)c4)CC3)c3ccccc23)cc1	–	–	–	13µM	8.3µM
CC1(c2ccccc2)ON(c2ccccc2C(F)(F)F)C1=O (centres undefined)	·	–	·	?	4.1µM
Cc1ccccc1-c1cc(C(=O)NCc2cccc(Br)c2)n(CC2CC(c3cccnc3)=NO2)n1 (centres undefined)	–	·	·	·	·
CCn1cc(CN2CCCC(C(=O)Nc3cccc(-c4cc5ccccc5[nH]4)c3)C2)cn1 (centres undefined)	–	–	–	–	10.4µM
SMILES	AMA1-RON2 inh	Sm TGR inh	NS1 function inh	Pf growth 96h	Pf growth 48h
CCCNC(=O)c1c(CSc2ccccc2)noc1C(=O)NCc1ccccc1	–	–	–	15µM	?
c1ccc(Nc2ccccc2Nc2ccccn2)nc1	–	–	–	–	?
Cc1ccc(NC(=O)Cn2c(CCC(=O)O)ccc2-c2cccs2)cc1	–	25.1µM	–	·	–
CC(=O)N1c2ccc(S(=O)(=O)N3CCC(C(=O)N4CCCC(C)C4)CC3)cc2CC1C (centres undefined)	–	–	–	?	?
CCOC(=O)CSc1nc2ccccc2c(=O)n1CCCCCC(=O)NCc1ccco1	–	–	–	–	12µM
CN(C(=O)c1ccc(NC(=O)Cc2cccc(NC(=O)C3CCCN(C(=O)C4CCC4)C3)c2)cc1)C1CCCC1 (centres undefined)	–	–	·	?	12µM
COc1cccc(-c2nc(CS(=O)(=O)CC(=O)N3CCOCC3)c(C)o2)c1	–	?	–	–	–
COC(=O)c1c(N2C(=O)[C@H]3[C@@H](C2=O)[C@]2(C(=O)Nc4c(C)cccc42)N2CCC[C@@H]32)sc(C)c1C	–	–	?	–	–
O=C(O)C(C(O)c1ccccc1)[n+]1ccccc1 (centres undefined)	–	–	·	–	?
O=C(Cc1sc(Nc2ccccc2)nc1-c1ccccc1)NCc1ccccn1	–	25µM	·	–	–
CCCCN(C(=O)CN1C(=O)C2CCCCC2C1=O)c1c(N)n(CCCC)c(=O)[nH]c1=O (centres undefined)	–	–	·	–	–
Cc1ccc(CN2CCC(c3nc4ccc(Cl)cc4[nH]3)CC2)cc1	–	–	–	?	8.3µM
O=C(Nc1ccc(-n2cc(Br)cn2)cc1)c1ccncc1	–	–	–	–	–
O=C(c1ccc(Cl)cc1)N(c1ccccn1)C1CCCCC1	–	–	–	–[5.75 µM]	–[5.75 µM]
O=C(CN1C(=O)c2ccccc2C1=O)c1ccccc1	–	–	–	–	·
CS(=O)(=O)N(CC(=O)N1CCCC1)c1cc(Cl)c(Cl)cc1Cl	–	–	–	9.3µM	·
CCCCSc1nnc(-c2ccc(NC(C)=O)cc2)n1C	–	–	–	7.38µM	–
Cn1nnnc1SCCNC(=O)C1CCC(=O)N(CCc2cccc(F)c2)C1 (centres undefined)	–	–	–	–	–
COc1ccc(NC(=O)Cn2nc3c(cc2=O)CCCC3)cc1Cl	·	–	·	·	·
C/C(Cl)=C\Cn1c(NCCc2ccccc2)nc2c1c(=O)n(C)c(=O)n2C	–	–	–	–	9.3µM
O=C(CSc1nnc(Cc2cccs2)n1Cc1ccco1)Nc1ccc(Cl)cc1Cl	–	?	–	·	?
CC(C)Nc1nc(NC(C)C)nc(N(C)n2cnnc2)n1	–	–	–	–	–
COC(=O)C1=C(C)NC(=O)/C1=C\c1cc(C)n(-c2c(C)cccc2C)c1C	–	–	–	2.62µM	·
CC(C)C[C@H]1COCCS(=O)(=O)N1Cc1cccc(F)c1	–	·	·	·	·
COc1ccc(Br)cc1/C=N/NC(=O)c1nc(-c2ccccc2)n2c1CCCCC2	–	–	–	7.4µM	·
Cc1ccccc1OCCC(=O)OCC(=O)NCCNC(=O)COC(=O)CCOc1ccccc1C	–	–	·	–	–
O=C(NC1CCCC1)c1cc(S(=O)(=O)N2CCOCC2)c(Cl)cc1Cl	–	–	–	4.7µM	–
